Source: PubChem BioAssay AID626 (Vanderbilt High Throughput Screening Facility, 2007)
In all, about 64,000 compounds went through this assay and about 1,900 (3%) were called active. Only a selection was taken, and actives are over-represented in it overall. Unmarked numbers belong to inactive results.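 Rule for the calls: active = fluorescence rise, raw or as B-score row- and column-corrected plate score, outside the 99.7% band of its plate's samples, either direction; inactive = the rest.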

What follows are compounds tested on Muscarinic acetylcholine receptor M1 (assay: M1 muscarinic receptor agonists, primary screen, CHO-M1 cells, Fluo-4 calcium, agonist mode (AID 626)). Settings: Fluo-4 calcium fluorescence, at 10 µM, active compounds read high.

Row | Compound | B-score
1 | Cc1nc2c(c(=O)n1Cc1ccco1)c1nc3ccccc3nc1n2Cc1ccccc1 | -1.33
2 | O=C(c1cc(-c2cccs2)on1)N1CCCCC1 | 1.09
3 | O=C(Nc1ccon1)c1cccc(Cl)c1 | -0.792
4 | CCOC(=O)C1CCN(C(=O)C2CCN(S(=O)(=O)c3c(C)noc3C)CC2)CC1 | -0.00598
5 | COC(=O)c1cn(CC(=O)NCc2cccs2)c2ccccc12 | -0.913
6 | O=C(Nc1ccncc1)c1cc2ccccc2o1 | -0.306
7 | CCC1(C)Cc2c(sc3nc4n(c(=O)c23)CCCS4)CO1 (stereo not drawn) | -0.146
8 | O=C(c1cn(-c2ccccc2)nc1-c1cccnc1)N1CCCCC1 | 0.178
9 | Cc1cc(Nc2cccc(F)c2)n2ncnc2n1 | 1.22
10 | Cc1onc(-c2ccccc2Cl)c1C(=O)NCCn1ccc2ccccc21 | -0.0968
11 | O=C(Nc1ccc(-c2nnc(-c3ccccc3)o2)cc1)C1CCCO1 (stereo not drawn) | 0.124
12 | CCCC(=O)Nc1cccc(-c2cn3ccsc3n2)c1 | -2.92 (active)
13 | Cc1ccc(S(=O)(=O)NCc2csc(C)n2)c(C)c1 | -0.841
14 | O=C(c1cccs1)N1CCN(Cc2ccc3c(c2)OCO3)CC1 | 0.609
15 | Cc1ccc(NC(=O)CCN2CCc3ccccc3C2)cc1 | -0.165
16 | Nc1nnc(SCCN2C(=O)c3ccccc3S2(=O)=O)s1 | 1.12
17 | Cc1nc2nc(CSc3nc4ccccc4s3)cc(=O)n2[nH]1 | 0.684
18 | CCC1=C(C(=O)OC)C(c2cc(OC)ccc2OC)C(C#N)=C(N)O1 (stereo not drawn) | -0.762
19 | COc1ccc(NC(=O)C2CCCN(S(=O)(=O)c3cccc4cccnc34)C2)cc1OC (stereo not drawn) | 4.34 (active)
20 | COc1ccc(CCn2c(-c3ccco3)nc3nc4ccccc4nc32)cc1OC | 5.87 (active)
21 | O=C1CCCN1CCCNc1ncnc2c1[nH]c1ccccc12 | -0.55

Row | Compound | B-score
22 | Cc1cc(=O)cc(C)[nH]1 | -0.0108
23 | O=C(Nc1nc(-c2ccc3c(c2)OCO3)cs1)c1ccncc1 | 5.34 (active)
24 | O=C(Nc1ccc(Cl)cc1)c1ccsn1 | -0.00233
25 | COc1cccc(N2CC(C(=O)Nc3c(C)cccc3C)CC2=O)c1 (stereo not drawn) | -0.0783
26 | CCOC(=O)C1CCCN(Cc2nc(N)nc(Nc3ccc(C)cc3)n2)C1 (stereo not drawn) | 35.2 (active)
27 | c1cnc(NC2C3CC4CC(C3)CC2C4)nc1 (stereo not drawn) | 2.24
28 | Cc1nc(CNS(=O)(=O)c2cccnc2)cs1 | 0.163
29 | CSCCC(NC(=O)C1CCC(C)CC1)C(=O)NCc1ccco1 (stereo not drawn) | -0.577
30 | O=C(O)CCC(=O)NCc1ccc2[nH]c3c(c2c1)CCCC3 | 1.3
31 | COc1ccccc1Cc1nc(-c2ccc(C)cc2)no1 | 3.86 (active)
32 | O/N=C1\CC2(Cc3nonc31)OCCO2 | -0.542
33 | COc1ccc(OC)c(S(=O)(=O)Nc2ccccc2F)c1 | -0.55
34 | CC(C)(C)n1nnnc1C(c1cccs1)N(Cc1cccnc1)CC1CCCO1 (stereo not drawn) | 0.0241
35 | CCCc1cc(=O)oc2c(C)c(O)c(CN3CCCCC3)cc12 | 0.177
36 | COc1ccc(CC(=O)Nc2nc3n(n2)C(c2ccccc2)CC(=O)N3)cc1OC (stereo not drawn) | 1.86
37 | C/C(=C(\C#N)C(=O)NCCCN1CCOCC1)N(C)C | 0.122
38 | Cn1c(C(=O)NCCCN2CCN(c3cccc(Cl)c3)CC2)cc2c(=O)n(C)c3ccccc3c21 | -1.68
39 | O=C(c1ccc(=O)[nH]c1)N(Cc1ccco1)C1(C(=O)NC2CCCCC2)CCCCC1 | 0.118
40 | COc1ccccc1CNC(=O)CCCNS(=O)(=O)c1cccc2nsnc12 | -0.144
41 | CC(=O)N1CCN(C(=O)c2cccc(S(=O)(=O)Nc3ccc(C)cc3)c2)CC1 | 0.272
42 | CCOC(=O)CNC(=O)CN1C(=O)CCSc2ccccc21 | -0.158

Row | Compound | B-score
43 | N#Cc1nc(-c2ccc(OCc3ccccc3)cc2)oc1NCCCN1CCOCC1 | 1.06
44 | CC(C)(C)c1cc(CN2CCN(CCC#N)CC2)cc(C(C)(C)C)c1O | 25.1 (active)
45 | CCC(=O)N(Cc1cc2cc(OC)ccc2[nH]c1=O)c1ccccc1C | -0.55
46 | Cc1ccc(C)n1C(Cc1ccccc1)C(=O)O (stereo not drawn) | -0.967
47 | CCCOC(=O)c1cc2ccccc2oc1=O | -0.13
48 | O=C(NC1CC2CCCC(C1)N2C(=O)N1CCCCC1)C1CCCCC1 (stereo not drawn) | 0.398
49 | COc1ccccc1CNC(=O)C1CCCN(S(=O)(=O)c2cccc3cccnc23)C1 (stereo not drawn) | 0.00364
50 | O=C(Cn1cc(C(=O)c2cccs2)c2ccccc21)NCc1cccs1 | 5.61 (active)
51 | COCCCNC(=O)c1c(F)c(F)c(F)c(F)c1F | 0.0183
52 | COc1ccc2[nH]c(=O)c(CN(CC3CCCO3)C(=O)Nc3ccccc3)cc2c1 (stereo not drawn) | 2.9 (active)
53 | O=C(Nc1ccccc1N1CCN(c2ccccc2)CC1)c1cccc(F)c1 | -0.048
54 | Cc1cccc(CC(=O)Nc2c3c(nn2-c2cccc(Cl)c2)CS(=O)C3)c1 (stereo not drawn) | -1.33
55 | COc1ccc(N2CCN(C(=O)CSc3nc4cc(OC)c(OC)cc4cc3C#N)CC2)cc1 | -0.487
56 | Cc1oc(CC(C)C)c(CN2CCCC2)c1C(=O)O | 0.845
57 | COc1ccc(C(=O)N(Cc2ccc(N(C)C)cc2)C2CCS(=O)(=O)C2)cc1 (stereo not drawn) | 0.609
58 | COc1ncnc2c1N=C1CC(C)(C)CC(N)=C1S2 | 39.7 (active)
59 | CN1C(=O)c2ccc(NC(=O)c3c(F)c(F)c(F)c(F)c3F)cc2C1=O | 4.34 (active)
60 | CCN(CC)c1ccc2cc(C(=O)O)c(=O)oc2c1 | 17.2 (active)
61 | O=C1c2ccccc2C(Nc2ccc3c(c2)OCCO3)N1Cc1ccco1 (stereo not drawn) | 0.847
62 | CCC(C)(C)n1nnnc1C(c1cccs1)N1CCN(Cc2ccccc2)CC1 (stereo not drawn) | 0.516
63 | COc1ccccc1-n1nnnc1S(=O)(=O)Cc1ccc(Cl)cc1 | 0.986
